The whole screen tested about 2,400 compounds, of which about 750 (31%) were called active.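 The calls were made as follows: active = median signal gain over dofetilide-blocked control wells reaching their mean plus 3 SD, so readout 1 at least 0; inactive = the rest.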 The list shows a part of the results.

The target of the experiment is Voltage-gated inwardly rectifying potassium channel KCNH2 (Homo sapiens) (UniProt Q12809). Put plainly: modulators restoring hERG flux under dofetilide – cell-based, thallium flux, duplicate retest, dofetilide IC70, confirmation (AID 1835). As to conditions: hERG cell line, FluxOR thallium flux, dofetilide-blocked; at 10 µM; hits give high values. (In general: The hERG channel carries a current that helps repolarise heart muscle cells.)
Sequence of Voltage-gated inwardly rectifying potassium channel KCNH2 (Homo sapiens) (Q12809 whole entry, looked up): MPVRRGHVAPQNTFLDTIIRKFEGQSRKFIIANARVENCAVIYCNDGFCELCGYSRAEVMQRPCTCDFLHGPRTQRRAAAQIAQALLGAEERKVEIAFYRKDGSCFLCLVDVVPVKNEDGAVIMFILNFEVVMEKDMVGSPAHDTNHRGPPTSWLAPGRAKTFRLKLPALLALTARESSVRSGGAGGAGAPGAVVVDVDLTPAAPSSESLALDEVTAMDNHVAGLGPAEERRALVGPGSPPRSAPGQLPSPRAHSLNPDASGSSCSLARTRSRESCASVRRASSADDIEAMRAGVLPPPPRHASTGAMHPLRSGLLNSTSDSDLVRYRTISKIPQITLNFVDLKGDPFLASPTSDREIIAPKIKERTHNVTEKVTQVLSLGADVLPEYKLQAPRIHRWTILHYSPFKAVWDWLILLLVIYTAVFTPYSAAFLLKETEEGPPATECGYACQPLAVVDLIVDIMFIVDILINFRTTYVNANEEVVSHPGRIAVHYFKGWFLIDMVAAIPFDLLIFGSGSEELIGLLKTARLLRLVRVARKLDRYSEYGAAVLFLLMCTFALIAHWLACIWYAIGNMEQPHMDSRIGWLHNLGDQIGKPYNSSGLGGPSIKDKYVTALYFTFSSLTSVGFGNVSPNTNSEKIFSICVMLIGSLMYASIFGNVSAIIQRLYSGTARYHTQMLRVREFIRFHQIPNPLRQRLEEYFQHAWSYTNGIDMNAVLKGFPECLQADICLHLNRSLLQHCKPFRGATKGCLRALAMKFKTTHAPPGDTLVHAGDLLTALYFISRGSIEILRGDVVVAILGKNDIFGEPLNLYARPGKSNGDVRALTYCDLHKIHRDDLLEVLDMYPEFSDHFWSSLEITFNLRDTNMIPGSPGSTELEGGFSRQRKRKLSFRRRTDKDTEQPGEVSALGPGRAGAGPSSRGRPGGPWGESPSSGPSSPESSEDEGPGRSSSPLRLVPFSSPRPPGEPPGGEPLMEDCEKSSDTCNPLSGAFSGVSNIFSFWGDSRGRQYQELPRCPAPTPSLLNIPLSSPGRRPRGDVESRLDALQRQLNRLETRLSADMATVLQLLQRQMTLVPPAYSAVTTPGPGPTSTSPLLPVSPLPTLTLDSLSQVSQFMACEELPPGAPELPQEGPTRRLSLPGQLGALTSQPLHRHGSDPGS
As to `C/C(Nc1cccc(F)c1)=C(/C#N)C(N)=O`, the activity increase over dofetilide control, less the hit threshold was 2% (active).

For `COc1cccc(CN(C)CC2CCCN(CCc3ccc(Cl)cc3)C2)c1OC` (stereo not given), the activity increase over dofetilide control, less the hit threshold was -31% (inactive).

As to `CCc1nnc(NC(=O)c2c(C)nn(-c3ccccc3)c2Cl)s1`, the activity increase over dofetilide control, less the hit threshold is -16% (inactive).

For the molecule `COc1cc(C(=O)Nc2ccc(O)cc2C(=O)O)ccc1OC(C)=O`, the activity increase over dofetilide control, less the hit threshold was 1% (active).

As to `O=C(NC(=S)N(CC1CCC1)CC1CCCO1)c1cccc([N+](=O)[O-])c1` (stereo not given), the activity increase over dofetilide control, less the hit threshold is 14% (active).

For the molecule `CCOc1ccc(-n2c(C)c(C(C)=O)c3cc(O)ccc32)cc1`, the activity increase over dofetilide control, less the hit threshold is -14% (inactive).

For the molecule `CCOC(=O)c1[nH]c(=O)[nH]c1COC(=O)c1cc2ccccc2o1`, the activity increase over dofetilide control, less the hit threshold is -2% (inactive).

For the molecule `Cc1csc(NC(=O)c2cc3c(s2)CCCC3)n1`, the activity increase over dofetilide control, less the hit threshold was -5% (inactive).

Consider `O=C(Nc1nc(=S)ss1)c1ccc(Cl)cc1Cl`, for which the activity increase over dofetilide control, less the hit threshold is 70% (active).

Regarding `S=c1[nH]c(-c2ccc(Cl)cc2)cs1`, the activity increase over dofetilide control, less the hit threshold was 136% (active).

As for `O=C(/C=C/Nc1ccc(F)cc1)c1ccco1`, the activity increase over dofetilide control, less the hit threshold is -22% (inactive).

`CCCNC(=O)CN1C(=O)NC(Cc2c[nH]c3ccccc23)C1=O` (stereo not given): the activity increase over dofetilide control, less the hit threshold was -22% (inactive).

`COc1ccc(-c2csc(NC(=S)NC(=O)c3ccco3)n2)cc1`: the activity increase over dofetilide control, less the hit threshold was 11% (active).

Consider `Cc1ccc(-c2nc(N)s[n+]2-c2ccccc2)cc1`, for which the activity increase over dofetilide control, less the hit threshold was 17% (active).

`CN(CC(=O)Nc1ccc(OC(F)(F)F)cc1)S(=O)(=O)c1cnc[nH]1`: the activity increase over dofetilide control, less the hit threshold was -9% (inactive).

For the molecule `O=[N+]([O-])c1ccccc1OCCNCc1ccccc1`, the activity increase over dofetilide control, less the hit threshold is 9% (active).

In the case of `CSc1nc2sc3c(c2c(=S)[nH]1)CC(C)(C)OC3`, the activity increase over dofetilide control, less the hit threshold was 81% (active).

For the molecule `CCC(c1nnc(SCC(=O)NCCc2ccc(Cl)cc2Cl)o1)N(C)C` (stereo not given), the activity increase over dofetilide control, less the hit threshold is -16% (inactive).

For `O=C(NC(=S)Nc1nc2ccccc2s1)c1ccco1`, the activity increase over dofetilide control, less the hit threshold was -3% (inactive).

On to `Cc1nn(-c2ccccc2)c(Cl)c1/C=C1\SC(=S)NC1=O`, for which the activity increase over dofetilide control, less the hit threshold is 51% (active).

Take `CCOc1ccc(NC(=O)c2ccc(NC(=O)CSc3nc4ccccc4c(=O)[nH]3)cc2)cc1`: the activity increase over dofetilide control, less the hit threshold is -17% (inactive).

For the molecule `O=C(NC(=S)Nc1ccccc1)c1cncc(C#Cc2ccccc2)c1`, the activity increase over dofetilide control, less the hit threshold is -8% (inactive).

For `COc1ccc(CCNC(=O)Cn2c(=O)n(-c3ccc(F)cc3)c(=O)c3sccc32)cc1OC`, the activity increase over dofetilide control, less the hit threshold is -10% (inactive).

`COCCCN1C(=O)C(=O)/C(=C(/O)c2ccc(S(=O)(=O)N3CCOCC3)cc2)C1c1ccc(F)cc1` (stereo not given): the activity increase over dofetilide control, less the hit threshold is -5% (inactive).

Take `Cc1ccc(-n2nc3ccc(N)cc3n2)c(C)c1`: the activity increase over dofetilide control, less the hit threshold was -28% (inactive).

Regarding `Cc1ccc(C(C)NC(=O)c2cccs2)cc1C` (stereo not given), the activity increase over dofetilide control, less the hit threshold is -21% (inactive).

On to `O=C(O)/C=C/c1cn(-c2ccccc2)nc1-c1ccc(-c2ccc([N+](=O)[O-])cc2)o1`, for which the activity increase over dofetilide control, less the hit threshold is 27% (active).

For the molecule `O=C(CCN1C(=O)/C(=C\C=C\c2ccccc2)SC1=S)Nc1ccc(C(=O)O)cc1`, the activity increase over dofetilide control, less the hit threshold is 26% (active).

Turning to `CCOC(=O)c1c(NC(=S)NC)sc2c1CCCC2`, the activity increase over dofetilide control, less the hit threshold is 42% (active).

For the molecule `CC1Cc2cc(S(=O)(=O)NCc3ccccc3)ccc2N1C(=O)C1CCC1` (stereo not given), the activity increase over dofetilide control, less the hit threshold is -22% (inactive).

Consider `CCc1nnc(NC(=O)c2cccc(C(=O)Nc3nnc(CC)s3)n2)s1`, for which the activity increase over dofetilide control, less the hit threshold is -10% (inactive).

As to `COc1cc(C2NC(=O)NC(C)=C2C(=O)OCC2CCCCC2)ccc1O` (stereo not given), the activity increase over dofetilide control, less the hit threshold is -3% (inactive).

As for `CC(=O)Nc1ccc(NC(=O)CSc2ncc(C(=O)Nc3ccc(Cl)cc3)c(=O)n2C)cc1`, the activity increase over dofetilide control, less the hit threshold is -4% (inactive).

With `COc1ccc(C(=O)NNC(=O)C(=O)Nc2ccc(C)c(Cl)c2)cc1`, the activity increase over dofetilide control, less the hit threshold was 86% (active).

In the case of `COC(=O)c1c(NC(=O)CN2CCOCC2)sc2c1CCC(C)C2` (stereo not given), the activity increase over dofetilide control, less the hit threshold is -13% (inactive).

Consider `CN1C(=O)NC(c2cccc([N+](=O)[O-])c2)C2=C1CC(C)(C)CC2=O` (stereo not given), for which the activity increase over dofetilide control, less the hit threshold is -14% (inactive).

Take `Cc1nc2cc3sc(C)nc3cc2s1`: the activity increase over dofetilide control, less the hit threshold is -8% (inactive).

Regarding `Cc1nc(-c2ccccc2)cn(O)c1=O`, the activity increase over dofetilide control, less the hit threshold is 16% (active).

With `CCCCOC(=O)c1ccc(NC(=S)NC(=O)c2c(Br)c(C)nn2C)cc1`, the activity increase over dofetilide control, less the hit threshold is 38% (active).

On to `CCN1CCN(CCNC(=O)CCCn2nc(C)c3c(C)n(-c4ccc(C)cc4)nc3c2=O)CC1`, for which the activity increase over dofetilide control, less the hit threshold is -8% (inactive).

As for `C/C(=N\NC(=O)c1cc2ccccc2cc1O)c1cc2ccccc2o1`, the activity increase over dofetilide control, less the hit threshold is 95% (active).

Turning to `CCCCc1c(O)nc(SCC(=O)O)[nH]c1=O`, the activity increase over dofetilide control, less the hit threshold was -16% (inactive).

With `Cc1ccc(O)c(C(=O)CC(=O)c2ccc(Cl)cc2)c1`, the activity increase over dofetilide control, less the hit threshold was -2% (inactive).

Take `O=C(O)Cc1sc(-c2ccc(Cl)cc2)nc1-c1ccccc1`: the activity increase over dofetilide control, less the hit threshold is -10% (inactive).

With `Cc1ccc(NC(=O)CCC(=O)OCC(F)(F)C(F)F)cc1`, the activity increase over dofetilide control, less the hit threshold is -23% (inactive).

With `Cc1ccc(S(=O)(=O)N2CCOCC2)cc1NC(=O)COC(=O)c1cccnc1Cl`, the activity increase over dofetilide control, less the hit threshold is -15% (inactive).

`O=C(NC(=S)Nc1ncc(Br)cc1Br)c1ccccc1`: the activity increase over dofetilide control, less the hit threshold was 11% (active).

Take `O=C(CSc1cn(CC(=O)N2CCCC2)c2ccccc12)NCC1CCCO1` (stereo not given): the activity increase over dofetilide control, less the hit threshold is -28% (inactive).

For `Cc1ccc(NC(=O)CSc2nnc(-c3cccnc3)n2-c2ccc(C)cc2)cc1`, the activity increase over dofetilide control, less the hit threshold was -20% (inactive).

In the case of `Cc1cc(C)nc(SCc2nnc(SCC(=O)Nc3nc(-c4ccccc4)cs3)n2-c2ccccc2)n1`, the activity increase over dofetilide control, less the hit threshold is -19% (inactive).

These data come from PubChem BioAssay AID1835 (Johns Hopkins Ion Channel Center, 2009).
